Reference: PubChem BioAssay (EPA / NIEHS)
Inconclusive results are not listed. Active and inactive are the calls of the source. Rule for the calls: active = hit-call score of the fitted dose curve at least 0.9, where 1 is the maximum; inconclusive = response in the unintended direction; inactive = score below 0.9.

Assays:
[1] = TOX21_p53_BLA_p2_viability: Viability Assessment in the Tox21 HCT-116 p53 Agonism Beta-lactamase Assay, Phase 2 (AID 2283591);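 note: compound exposure lasted 16 h at 37 °C; actives lower the ATP signal meaning cytotoxicity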
Method in brief: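 HCT-116 p53-bla cells (4000/well) rested 5 h at 37C, then received compounds in DMSO (217-fold dilution) for 16 h at 37C, 5% CO2. After the CCF4 read, CellTiter-Glo was added; ATP luminescence was read after 30 min at room temperature.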

[2] = target: Cellular tumor antigen p53 (Homo sapiens) (UniProt P04637); test: TOX21_p53_BLA_p2_ratio: Tox21 HCT-116 p53 Agonism Beta-lactamase Assay, Ratio, Phase 2 (AID 2283592)
Cellular tumor antigen p53 (Homo sapiens), sequence (P04637 whole entry, looked up): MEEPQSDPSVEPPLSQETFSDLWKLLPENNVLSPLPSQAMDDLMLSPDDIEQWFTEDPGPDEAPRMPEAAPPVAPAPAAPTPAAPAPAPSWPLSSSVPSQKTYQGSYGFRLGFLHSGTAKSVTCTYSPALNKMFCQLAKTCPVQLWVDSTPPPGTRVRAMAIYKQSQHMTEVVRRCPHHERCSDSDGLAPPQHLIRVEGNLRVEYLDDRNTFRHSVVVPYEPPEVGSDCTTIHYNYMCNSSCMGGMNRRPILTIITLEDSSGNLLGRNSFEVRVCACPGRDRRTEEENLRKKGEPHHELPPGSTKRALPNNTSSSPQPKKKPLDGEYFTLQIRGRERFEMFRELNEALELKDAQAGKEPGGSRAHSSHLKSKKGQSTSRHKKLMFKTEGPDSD
Method in brief: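 Human colon HCT116 cells with an inducible p53 beta-lactamase reporter are exposed to test chemicals for 16 h at 37C. Reporter induction is read as the 460/530 nm emission ratio after CCF4-AM loading, normalized to DMSO.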

[3] = TOX21_p53_BLA_p3_viability: Viability Assessment in the Tox21 HCT-116 p53 Agonism Beta-lactamase Assay, Phase 3 (AID 2283593);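 note: cells exposed to compound for 16 h before reading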
Method in brief: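 HCT-116 cells (4000/well) rested 5 h at 37C, then got DMSO compounds by pin tool (217-fold dilution) for 16 h at 37C, 5% CO2. After the bla read, CellTiter-Glo was added and luminescence read at 30 min, room temperature.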

[4] = TOX21_p53_BLA_p4_viability: Viability Assessment in the Tox21 HCT-116 p53 Agonism Beta-lactamase Assay, Phase 4 (AID 2283597);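 note: hits lower the luminescence signal meaning cytotoxicity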
Method in brief: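 Luminescent ATP readout (CellTiter-Glo, 30 min, room temperature) in the same wells as the p53 bla ratio. HCT116 cells were treated for 16 h at 37C with DMSO-dissolved compounds.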

[5] = target: Cellular tumor antigen p53 (Homo sapiens) (UniProt P04637); test: TOX21_p53_BLA_p5_ratio: Tox21 HCT-116 p53 Agonism Beta-lactamase Assay, Ratio, Phase 5 (AID 2283599)
Method in brief: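 HCT-116 cells carrying a p53-inducible beta-lactamase reporter were seeded at 4000 cells/well and dosed after 5 h with compound in DMSO (217-fold dilution). After 16 h at 37C, CCF4-AM substrate was added for 2 h, and the 460/530 nm emission ratio was scored as gain-of-signal versus DMSO.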

[6] = target: Cellular tumor antigen p53 (Homo sapiens) (UniProt P04637); test: TOX21_p53_BLA_p4_ratio: Tox21 HCT-116 p53 Agonism Beta-lactamase Assay, Ratio, Phase 4 (AID 2283601)
Method in brief: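 HCT116 cells carrying an inducible beta-lactamase reporter were plated at 4000 cells/well, rested 5 h, then exposed to compounds in DMSO (217-fold dilution) for 16 h at 37C. CCF4-AM substrate was loaded 2 h at room temperature; 460/530 nm emission ratio scored gain-of-signal versus DMSO.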

[7] = TOX21_p53_BLA_p5_viability: Viability Assessment in the Tox21 HCT-116 p53 Agonism Beta-lactamase Assay, Phase 5 (AID 2283600)
Method in brief: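 Seeded cells (4000/well) settle 5 h before compound addition. Plates then incubate 16 h at 37C, receive FRET substrate for 2 h, and finally CellTiter-Glo, with luminescence measured after a 30 min room-temperature incubation.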

Measured: outcome

CC(C)c1cc2c(cc1S(=O)(=O)O)[C@@]1(C)CCC[C@@](C)(C(=O)O)[C@@H]1CC2
inactive: [1] | [2] | [3] | [4] | [5] | [6]

CN1CCC(OC(=O)C(Oc2ccc(Cl)cc2)Oc2ccc(Cl)cc2)CC1
inactive: [1] | [2] | [3] | [4] | [5] | [6]

C=CCONC(CCC)=C1C(=O)CC(C)(C)C(C(=O)OC)=C1O
inactive: [1] | [2] | [3] | [4] | [5] | [6]

CCN(CC)Cc1cc(Nc2ccnc3cc(Cl)ccc23)ccc1O
inactive: [1] | [2] | [3] | [4] | [7] | [6]

c1ccc(CNCCNCc2ccccc2)cc1
inactive: [1] | [2] | [3] | [4] | [7] | [6]

Cc1nccn1CC1CCc2c(c3ccccc3n2C)C1=O (stereo unspecified)
inactive: [1] | [2] | [3] | [4] | [7] | [6]

CC(C)=CCC/C(C)=C/CC/C(C)=C/CC/C=C(\C)CC/C=C(\C)CCC=C(C)C
inactive: [1] | [2] | [3] | [4] | [7]
